This is a sample that favours compounds with a hit; in the whole collection about 3% have one here.
SENP8 block-1: SENP8 (human) protease inhibition; recombinant SENP8, Nedd8 substrate fluorescence; Q96LD8; hit rate 0.64% among 360,000; inhibition, % at 20 µM; in the data active means inhibition mostly above about 40%, no sharp cut-off; inactive means mostly below about 27%
SENP7 block: inhibitors of human SENP7 protease. Q9BQF6. recombinant SENP7, Z-RLRGG-aminoluciferin luminescence, 40 min. inhibition, % at 5 µM. hit rate 1.5% among 330,000. AID 434973;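 active means inhibition above about 50% at the single test dose, limit read from the data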;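 further: plate controls were DMSO with enzyme for no effect and no enzyme buffer wells for full effect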
PPC-1+TRAIL kill: compounds killing PPC-1 cancer cells with TRAIL present (potentiator screen, no TRAIL-free arm). PPC-1 cells + TRAIL, ATPLite viability luminescence. cell killing (% activity), % at 4 µM or 5 µM. hit rate 0.41% among 220,000. AID 1443;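 active means cell killing above 50% in the first pass at 4 µM, then a duplicate retest at 5 µM averaging 50% or more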;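 further: plate controls were cells with TRAIL plus DMSO for no effect and medium-only wells lacking cells for full effect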
C8 TRAIL sens: caspase-8 TRAIL sensitization; NB7+C8 cells + TRAIL, ATPlite viability luminescence; inhibition (viability loss, TRAIL sensitization), % at 10 µM; hit rate 1% among 360,000; AID 624354;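 active means compounds causing at least 50% loss of cell viability in the single-dose screen, relative to plate controls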
SENP8 block-2: SENP8 protease inhibition | AID 2540 | purified SENP8, Z-RLRGG-aminoluciferin cleavage, luminescence | Q96LD8 | inhibition, % at 10 µM | hit rate 1.2% among 330,000; in the data active means inhibition above about 50%
SENP6 inh: inhibitors of human SENP6 protease | Q9GZR1 | Recombinant SENP6 catalytic domain, aminoluciferin luminescence | inhibition, % at 10 µM | hit rate 1.8% among 330,000;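 active means inhibition above about 50% at the single tested dose, limit read from the data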;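 further: plate controls were DMSO wells with enzyme for no effect and DMSO wells lacking enzyme for full effect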
Target sequence (Q9GZR1 628-1112 limits assumed): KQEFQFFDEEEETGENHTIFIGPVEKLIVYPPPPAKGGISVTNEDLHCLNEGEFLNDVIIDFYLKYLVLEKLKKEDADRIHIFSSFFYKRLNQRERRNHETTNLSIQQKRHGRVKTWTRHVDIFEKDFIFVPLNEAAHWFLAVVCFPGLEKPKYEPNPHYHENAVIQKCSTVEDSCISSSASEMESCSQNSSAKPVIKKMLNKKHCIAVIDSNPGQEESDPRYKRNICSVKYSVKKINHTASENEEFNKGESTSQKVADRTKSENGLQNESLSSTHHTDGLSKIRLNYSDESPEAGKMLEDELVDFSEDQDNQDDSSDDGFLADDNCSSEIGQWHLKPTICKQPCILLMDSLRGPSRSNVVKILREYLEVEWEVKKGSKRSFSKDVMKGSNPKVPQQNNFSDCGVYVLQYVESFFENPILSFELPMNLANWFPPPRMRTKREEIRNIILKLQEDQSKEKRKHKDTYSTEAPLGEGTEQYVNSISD
* marks the source's active call; other numbers are inactive results; . = not tested or not shown.

SMILES	SENP8 block-1	SENP7 block	PPC-1+TRAIL kill	C8 TRAIL sens	SENP8 block-2	SENP6 inh
Cc1ccc(C(=O)OCC(=O)NCc2ccc(Cl)cc2Cl)o1	10	-3	.	-4	9	1
Cc1ccc(S(=O)(=O)N(C)C)cc1NC(=O)CSc1nc2ncc(Cl)cc2[nH]1	-16	-4	.	8	-7	-13
Cc1cc(=O)[nH]c(N2CCCCC2)n1	8	.	.	-18	.	.
CC12CCC(C/C1=N\N=C1\NC(=O)/C(=C\c3ccc(Cl)cc3)S1)C2(C)C (stereo unspecified)	40*	-3	-1	2	-19	-6
COc1ccc2cc(CCNC(=O)c3ccc(S(=O)(=O)N4CCOCC4)cc3)c(=O)[nH]c2c1	-18	-12	.	-19	-13	-2
COc1ccc(N=C2S/C(=C\c3ccc(Cl)c([N+](=O)[O-])c3)C(=O)N2CCN(C)C)cc1	28	1	.	80*	2	-16
O=[N+]([O-])c1ccccc1C1Nc2cccc3cccc(c23)N1	51*	3	6	-6	23	20
CSc1ccc(NC(=O)Nc2ccccc2C(N)=O)cc1	-72	95*	8	0	92*	97*
COc1ccc(F)cc1-c1cc(C(=O)NCc2ccccc2)[nH]n1	10	.	.	-19	.	.
Cc1ccc(NC(=S)N=Nc2c(O)n(C)c3ccc(S(=O)(=O)N4CCOCC4)cc23)cc1	30*	.	-2	26	.	.
O=c1c2c([nH]n1-c1ccccc1)CCSC2	46*	-2	.	10	-5	9
CCCCN(CCCC)Cc1cc(=O)oc2cc(OC)c(Cl)cc12	-96	.	.	-14	.	.
CCCCCCc1cc2cc(C(=O)Nc3ccc(OC)cc3)c(=O)oc2cc1O	-106	-2	22	51*	-5	-7
O=C(COc1ccccc1C(=O)c1cnn(-c2ccccc2)c1)Nc1ccccc1	1	-13	47	60*	-12	-20
CCCCCCNC(=O)O[C@H]1C[C@H](C(=O)OC)[C@H](C(=O)OC)C2CN(S(=O)(=O)c3ccc(C)cc3)C[C@@]21O (stereo partly specified)	16	.	.	4	.	.
CC(C)OC(=O)c1cc2ccccc2[nH]1	0	1	16	-11	-6	-6
O=C(CCS(=O)(=O)c1ccc(Cl)cc1)Nc1nc(-c2ccncc2)cs1	10	-14	.	20	-9	-6
Cc1onc(C(=O)N2CCN(C(c3ccccc3)c3ccccc3)CC2)c1[N+](=O)[O-]	18	9	13	91*	4	4
O=C(Cc1cccc(NC(=O)C2CCCN(C(=O)C3CCC3)C2)c1)Nc1cccc(C(=O)N2CCOCC2)c1 (stereo unspecified)	9	.	.	8	.	.
Cc1ccccc1Oc1cc(-n2ncc(Cl)c(Cl)c2=O)ncn1	1	.	18	97*	.	.
CCOc1ccc(S(=O)(=O)N2CCN(CCNS(=O)(=O)c3ccc(C)cc3)CC2)cc1	4	-8	.	0	2	-18
C(=NN1CCCCCC1)c1ccc2ccccc2n1	-46	.	.	90*	.	.
NC(=O)C1CCN(C2=C(NS(=O)(=O)c3ccc(Cl)cc3)C(=O)c3ccccc3C2=O)CC1	44*	15	18	-8	6	6
Cc1cc(C)cc(NC(=O)C(c2ccccc2)N2CCN(CC(=O)NC3CC3)CC2)c1 (stereo unspecified)	5	4	.	1	2	-12
Cc1ccc2nc(-c3ccc(NC(=O)COC(=O)c4ccc(=O)[nH]c4)cc3)sc2c1	-340	0	50*	49	7	-9
SMILES	SENP8 block-1	SENP7 block	PPC-1+TRAIL kill	C8 TRAIL sens	SENP8 block-2	SENP6 inh
CCC(=O)Nc1nnc(-c2ccccn2)o1	-80	8	-2	3	6	-2
NCc1ccccc1CS(=O)(=O)N1CCOCC1	11	-1	.	9	-7	2
O=C(Nc1cccc(Cl)c1N1CCCC1)c1ccc([N+](=O)[O-])o1	3	6	11	-4	0	3
NC(=O)C(CCc1nc2ccccc2[nH]1)NS(=O)(=O)c1ccccc1 (stereo unspecified)	22	.	.	-2	.	.
CSc1ncccc1C(=O)OCC(=O)Nc1cccc(S(=O)(=O)N2CCOCC2)c1	8	1	.	-1	9	-8
COc1ccc(N/C(=N\c2nc(C)cc(C)n2)NC(C)=O)cc1OC	-17	4	8	-1	-6	-6
Cc1nc(NC(=O)c2ccccc2)sc1-c1csc(Nc2ccc(Cl)cc2Cl)n1	.	59*	13	.	33	51*
CC(C)(C)c1ccc(C(O)CCCN2CCC(C(O)(c3ccccc3)c3ccccc3)CC2)cc1 (stereo unspecified)	9	5	32	60*	-1	-6
N/C(=N\OC(=O)C12CC3CC(CC(C3)C1)C2)c1ccccc1	19	-8	19	60*	-15	1
O=C(N/N=C/c1ccc(O)c2ncccc12)c1cccc(Br)c1	-105	0	19	55*	1	-5
CCN(CC)S(=O)(=O)c1ccc(C(C)NC(=O)C2CCCN2C(=O)c2cccs2)cc1 (stereo unspecified)	6	3	.	-13	1	16
CCCCC(=O)OCC(=O)C1(O)Cc2c(O)c3c(c(O)c2C(OC2CC(NC(=O)C(F)(F)F)C(O)C(C)O2)C1)C(=O)c1c(OC)cccc1C3=O (stereo unspecified)	45*	.	.	17	.	.
Cc1nc(NC(=O)c2ccccc2)sc1-c1csc(Nc2ccc(Cl)cc2)n1	.	25	15	.	42	51*
COc1cccc2c1C(=O)c1c(O)c3c(c(O)c1C2=O)CC(O)(C(C)=O)CC3OC1CC(O)C(O)C(C)O1 (stereo unspecified)	50*	.	.	39	.	.
CCOC(=O)c1c(C)[nH]c(N=Nc2ccc(OC)cc2)c1C	49*	17	13	-3	33	61*
O/C=c1\ccc2cccc3nc(C(F)(F)F)nc1c23	46*	3	.	3	15	15
COC/C=C/C1=CC2=CC(=O)C(C)(OC(=O)c3cnc4ccccc4n3)C(=O)C2=CN1CC(C)C (stereo unspecified)	54*	-4	.	-5	-4	20
C=CCOc1c(Br)cc(/C=C2/C(=O)ON=C2C)cc1OC	32*	1	.	-26	-3	8
O=C(COC(=O)c1ccccn1)c1cccc(Br)c1	-1	-16	.	-9	-22	-2
Nc1nc(SCc2ccccc2Cl)c2ncn(C3OC(CO)C(O)C3O)c2n1 (stereo unspecified)	-6	.	.	-2	.	.
CCn1cc(/C=C/C(=O)c2ccc(O)cc2)c(C)n1	-33	0	37	64*	-14	0
CCc1ccc2nc(N3C(=O)C(O)=C(C(=O)c4ccco4)C3c3cccs3)sc2c1 (stereo unspecified)	-114	38	28	28	30	55*
Nc1cccc(-c2c[nH]c3ncc(-c4cccnc4)cc23)c1	-229	.	.	3	.	.
O=C(Nc1ccncc1)c1ccc(F)cc1	18	8	4	-15	2	-5
Cc1cc(NC(=O)c2ccccc2)ccc1NC(=O)Cc1ccccc1	6	1	.	12	-2	17
C#CCN(C[C@H]1[C@H](OC(=O)Nc2c(C)noc2C)[C@H](OC(=O)Nc2c(C)noc2C)C[C@H]2C(=O)N(c3ccccc3)C(=O)[C@@H]12)S(=O)(=O)c1ccc(C)cc1	-22	.	.	-4	.	.
COc1cccc(-n2cnnc2SCC(=O)NC2CC2)c1	6	-4	.	-18	-14	-24
NC(=O)c1ccccc1-c1nc(-c2ccccc2)no1	18	4	1	1	-17	-42
